Compound activity as filed in PubChem.
HTR5A inv ag: inverse agonist of human HTR5A in OPRM1-OPRD1 counter-screen; hit rate 0.083% among 340,000; inhibition, % at 9.3 µM; HTR5A cell line, luminescence, inverse agonism; P47898; in the data active means inhibition mostly above about 23%, no sharp cut-off; inactive means mostly below about 18%;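 further: 0% = cells with DMSO and 100% = no-cell wells with DMSO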
OPRM1-OPRD1 inv: mu-delta opioid heterodimer inverse agonism | P35372+P41143 | cell-based MOR-DOR heterodimer luminescence | inhibition, % at 9.3 µM | hit rate 0.21% among 340,000 | AID 504357; in the data active means inhibition above about 22%, passing the limit was not always enough;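 further: 0% = cells with DMSO and 100% = wells without cells with DMSO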
Target sequence (P35372 whole entry, looked up): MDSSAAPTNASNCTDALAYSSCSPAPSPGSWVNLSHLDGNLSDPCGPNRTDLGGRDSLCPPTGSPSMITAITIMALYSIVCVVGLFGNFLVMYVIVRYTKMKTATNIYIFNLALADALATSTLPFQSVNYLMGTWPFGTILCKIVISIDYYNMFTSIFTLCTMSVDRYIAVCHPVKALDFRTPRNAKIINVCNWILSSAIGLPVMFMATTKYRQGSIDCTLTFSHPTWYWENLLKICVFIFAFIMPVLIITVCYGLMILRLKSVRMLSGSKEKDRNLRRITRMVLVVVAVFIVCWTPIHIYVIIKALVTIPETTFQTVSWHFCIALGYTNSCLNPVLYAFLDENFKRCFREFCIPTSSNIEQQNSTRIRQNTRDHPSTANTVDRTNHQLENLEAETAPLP
Target sequence (P41143 whole entry, looked up): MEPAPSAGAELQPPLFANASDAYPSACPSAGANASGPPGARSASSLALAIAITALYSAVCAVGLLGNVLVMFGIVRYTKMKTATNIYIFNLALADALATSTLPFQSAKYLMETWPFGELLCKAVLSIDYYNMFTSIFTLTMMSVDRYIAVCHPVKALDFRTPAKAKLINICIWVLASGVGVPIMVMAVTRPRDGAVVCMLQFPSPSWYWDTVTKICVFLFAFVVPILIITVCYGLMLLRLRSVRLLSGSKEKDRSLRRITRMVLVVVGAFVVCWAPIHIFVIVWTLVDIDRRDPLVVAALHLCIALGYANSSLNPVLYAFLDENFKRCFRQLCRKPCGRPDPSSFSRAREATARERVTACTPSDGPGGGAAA
MOR-DOR ag: agonists of human mu-delta opioid receptor heterodimerization | P35372+P41143 | cells, OPRM1-OPRD1 heterodimerization, luminescence | activation, % at 9.3 µM | hit rate 0.3% among 340,000 | AID 504326; in the data active means activation above about 18%;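 further: 0% = vehicle-treated cells and 100% = reference agonist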
HTR5A ag ctr: HTR5A agonism, opioid heterodimer counter-screen. HTR5A agonist assay, luminescence, cell-based. P47898. hit rate 0.61% among 340,000. activation, % at 9.3 µM; in the data active means activation mostly above about 9.5%, no sharp cut-off; inactive means mostly below about 7.6%;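 further: 0% = cells with vehicle only and 100% = reference agonist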
An asterisk follows results filed as active; i = inactive. This is a sample that favours compounds with a hit; in the whole collection about 1.1% have one here.

SMILES	HTR5A inv ag	OPRM1-OPRD1 inv	MOR-DOR ag	HTR5A ag ctr
O=C(NC1CCCCC1)NC1(C(=O)NCCCN2CCOCC2)CCCCC1	-3.8	10.6	-1.7	10.5*
Cc1ccc(S(=O)(=O)N2CCN(C(C)C(=O)Nc3ccccc3-c3ccccc3)CC2)cc1 (stereo not given)	-1.8	-3.6	0.6	0.5
CC1CCN(S(=O)(=O)c2cc(F)ccc2CN2C(=O)c3cccnc3C2=O)CC1	-5.6	1.1	-0.2	3.0
CCCN1C(=O)C(=O)c2cc(C)ccc21	25.5	16.5	-3.6	1.7
O=C(O)COC(=O)Cc1ccccc1Nc1c(Cl)cccc1Cl	12.8	3.0	-0.6	-3.6
O=C1c2cc(Cl)ccc2-c2c(O)cc(Cl)cc21	-9.8	-5.4	1.1	2.5
CCN(CC)S(=O)(=O)c1cccc(-c2n[nH]c(=S)n2C)c1	-9.3	-7.0	1.4	3.6
O=C(CNc1cccc(S(=O)(=O)N2CCCC2)c1)Nc1cccc(F)c1	-12.2	-5.8	0.9	6.0
CCc1ccc(S(=O)(=O)c2nnn3c2nc(NCCNC(C)=O)c2ccccc23)cc1	-27.5	-13.6	2.1	11.1*
Nc1cccc(Nc2nc(OC(C(F)(F)F)C(F)(F)F)nc(OC(C(F)(F)F)C(F)(F)F)n2)c1	-10.3	-56.1	9.9	12.2*
Cc1ccc(S(=O)(=O)N2CCCCC2c2cccnc2)c(C)c1C (stereo not given)	-40.8	2.5	-0.5	12.9*
CN(C)/C=C/c1oc2ccc(O)cc2c1[N+](=O)[O-]	30.3*	40.9*	-7.8	-10.8
CCCCNC(=O)O[C@@H]1C[C@H]2CCCC(=O)N3CC[C@@H](C1)[C@@H]23	-7.2	15.2	-2.7	2.0
COc1ccc(N=CC2=C(O)CC(c3ccccc3)CC2=O)c(OC)c1 (stereo not given)	-5.8	13.1	-2.5	-2.3
COc1ccccc1NC(=O)OC(C)c1ccc(Cl)cc1 (stereo not given)	-49.0	-5.2	0.8	17.2*
Cc1ccc(-c2cc(C(=O)Nc3cc(C)ccc3C)[nH]n2)c(O)c1	18.6	-9.0	1.4	4.2
O=C1CCC(O)CCN1CCSc1ccccc1 (stereo not given)	-4.1	14.9	-2.7	1.6
COc1ccc(/C(C)=N/NS(=O)(=O)c2cc(C)ccc2C)c(OC)c1	-37.7	-16.8	3.2	13.4*
CN1CCN(S(=O)(=O)c2ccc(Br)c3ccccc23)CC1	-41.0	4.8	-1.0	10.9*
CCn1nc(C(=O)OCC(=O)N2CCc3ccccc32)c2ccccc2c1=O	-44.8	10.1	-1.8	13.9*
COc1ccc(CC(=O)c2cc(OC)c(OC)cc2CC(=O)O)cc1OC	-1.7	20.3	-4.2	0.7
CC(=O)N1CCN(C(=O)COC(=O)/C=C/c2ccc(C(F)(F)F)cc2)CC1	22.4	10.2	-2.6	14.0*
COc1ccc(NC(=O)c2cc(-c3cc(C)cc(C)c3O)n[nH]2)cc1Cl	-34.3	-42.1	8.3	11.2*
Cc1cc(C(=O)CSc2nc3ccccc3[nH]2)c(C)n1CC1CCCO1 (stereo not given)	-21.3	-102.0	17.9	13.5*
Cc1cc(C(=O)NNC(=O)c2ccc(Cl)cc2)c2ccccc2n1	8.6	5.2	-1.2	-3.5
SMILES	HTR5A inv ag	OPRM1-OPRD1 inv	MOR-DOR ag	HTR5A ag ctr
CCOc1ccccc1N=CC1=C(O)CC(c2ccccc2)CC1=O (stereo not given)	-32.8	6.1	-1.3	12.6*
CC1Cc2cc(/C(O)=C3/C(=O)C(=O)N(CCCn4ccnc4)C3c3ccc(F)cc3)ccc2O1 (stereo not given)	3.7	9.5	-1.8	3.3
O=C(CCN=C1NS(=O)(=O)c2ccccc21)OCC(=O)c1ccccc1Cl	-0.3	19.8	-3.8	0.1
COc1ccc(N=C2C(=O)N3CCCc4cccc2c43)cc1	27.1	22.2	-4.6	4.0
CC(C)(C)C1=CC(=O)C(=O)C(C(C)(C)C)=C1	-11.9	-184.5	36.3*	4.6
CCN(CC)C(=O)[C@H]1C[C@H](CC(=O)NCCCN(C)C)C(=O)N2CCc3c([nH]c4cc(CCC(=O)N(C)C)ccc34)[C@]12C	-17.0	13.5	-2.8	5.0*
Cc1ccc(S(=O)(=O)N2CCN(C(=O)c3ccc(N4CCC(C)CC4)c([N+](=O)[O-])c3)CC2)cc1	6.5	3.4	-0.8	-2.4
CC(=O)Nc1ccc(NC(=O)COC(=O)c2ccc([N+](=O)[O-])o2)cc1	-48.0	-47.1	9.0	13.2*
CC(=O)N1N=C(c2ccccc2)CC1c1cccc([N+](=O)[O-])c1 (stereo not given)	11.5	23.0	-4.7	-3.0
CC1CCCN(C(=O)C(=O)c2cn(CC(=O)N3CCCCCC3)c3ccccc23)C1 (stereo not given)	-5.7	10.0	-1.9	7.4
C(=N\Nc1nc(Nc2ccccc2)nc(Nc2ccccc2)n1)/c1cccnc1	8.2	-13.8	2.8	-3.6
CC[C@]12c3[nH]c4cc(CCC(=O)N(C)C)ccc4c3CCN1C(=O)[C@@H](CC(=O)NC/C=C(\C)CCC=C(C)C)C[C@@H]2C(=O)N1CCN(C(=O)c2ccco2)CC1	-4.6	10.6	-2.1	1.3
COc1ccc(CNc2nc(NCc3ccc(OC)c(OC)c3)n(C(=O)c3cccs3)n2)cc1OC	-22.2	-8.5	1.5	14.2*
O=C(C1CC1)N1CCc2sccc2C1c1ccc(Cl)cc1 (stereo not given)	-17.0	3.9	-0.8	6.5
Cc1ccc2cc3c(N)c4c(C)ccc(C)c4nc3nc2c1	-2.1	-17.3	2.4	0.8
O=C1C=C(Nc2ccc(Cl)cc2)C(=O)N1c1ccc(Cl)cc1	-4.7	8.8	-1.2	5.2
O=C(C1=C(O)C(=O)N(CCN2CCOCC2)C1c1ccc(F)cc1)c1cc2ccccc2o1 (stereo not given)	-3.3	10.1	-1.9	0.8
Cc1ccc(-c2nnn(CC(=O)N(CC3CCCO3)C(C(=O)NC3CCCC3)c3ccc(O)cc3)n2)o1 (stereo not given)	-26.6	3.2	-0.6	9.4*
NNS(=O)(=O)c1ccc2c(c1)Cc1cc(S(=O)(=O)NN)ccc1-2	-44.8	17.2	-3.7	11.6*
O=C(O)CC(Cc1ccc(Cl)cc1)C(=O)Nc1ccccc1 (stereo not given)	-38.4	7.1	-1.4	10.1*
COc1ccc(CN2c3c(Br)cccc3C(=O)CS2(=O)=O)cc1	17.4*	10.9	-2.2	-4.8
CC(CCc1ccccc1)NC(=O)COC(=O)C12CC3CC(CC(Br)(C3)C1)C2 (stereo not given)	-0.3	-14.8	2.7	1.1
Fc1ccccc1NC(=S)N1CCN(Cc2ccc3c(c2)OCO3)CC1	-5.3	7.7	-1.5	12.0*
CCCn1nc([N+](=O)[O-])c(C(C#N)c2nc3ccccc3o2)c(Cl)c1=O (stereo not given)	6.3	10.6	-1.9	-1.4
Cc1ccc(-c2csc(NC(=O)CSc3nnc4c(n3)[nH]c3ccccc34)n2)cc1	-49.1	-28.0	5.4	13.4*
SMILES	HTR5A inv ag	OPRM1-OPRD1 inv	MOR-DOR ag	HTR5A ag ctr
COc1ccc(CN2CCNC(=O)C2CC(=O)N2CCCN(C(C)=O)CC2)c(OC)c1 (stereo not given)	1.9	14.5	-2.8	-0.5
O=C(NCC1CCN(Cc2ccccc2F)CC1)Nc1cccc(Br)c1	-49.1	-14.8	3.2	13.8*
Cc1nc(SCC(=O)NNC(=O)c2ccc(F)cc2)c2ccccc2n1	-31.4	8.4	-2.0	12.8*
O=C(C[N+]1(CC#Cc2ccccc2)CCOCC1)c1ccccc1	9.7	24.9	-4.8	-2.3
Cn1c(C23CC4CC(CC(C4)C2)C3)n[nH]c1=S	-6.8	17.4	-3.3	2.7
CN1C(=O)C(O)(CC(=O)/C=C/c2ccco2)c2ccccc21 (stereo not given)	-25.7	8.2	-1.6	9.6*
